# Hits are enriched below; roughly 3.2% of the tested compounds scored in any of these assays.
# TSHR ag: qHTS Assay for Agonists of the Thyroid Stimulating Hormone Receptor. Thyrotropin receptor (Homo sapiens), P16473. HEK293-CNG-TSHR cells (CNG channel as cAMP sensor), membrane potential dye, cAMP. Potency, µM (titrated, usually from 57.1 µM), for the others: at the top dose activation, most hits filed as activators. 0.48% of 73,000 active; active = well fitted activation curve with a large enough effect in the main read-out, with a control signal flat, not every such curve was filed as active; inconclusive = small, poorly fitted or top-dose-only effect, or a change in a side signal; inactive = no such curve, though single readings can be large or run the other way; % of control where 0% means no effect;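 note: the control signal comes from parental cells without the receptor; potency is the fitted concentration of half-maximal effect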
#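 HEK 293 cells stably expressing TSHR and a cAMP-gated CNG channel; parental CNG-only cells as counterscreen. Cells preloaded 60 min with membrane potential dye plus 100 uM RO 20-1724, then compound 30 min; fluorescence read at 590 nm.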
# BRCT PPI green: qHTS Assay for Inhibitors of BRCT-Phosphoprotein Interaction (Green Fluorophore); AID 875, 2007; 0.05% of 75,000 active; Potency, µM (top dose mostly 76.9 µM), for inactives: at the highest dose activity change, negative = inhibition, actives largely listed as inhibitors; BRCA1 BRCT-phosphopeptide binding, green fluorescence polarization;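 note: potency is the fitted concentration of half-maximal effect; plate controls were peptide without protein for full effect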
# Target sequence (P38398 whole entry, looked up): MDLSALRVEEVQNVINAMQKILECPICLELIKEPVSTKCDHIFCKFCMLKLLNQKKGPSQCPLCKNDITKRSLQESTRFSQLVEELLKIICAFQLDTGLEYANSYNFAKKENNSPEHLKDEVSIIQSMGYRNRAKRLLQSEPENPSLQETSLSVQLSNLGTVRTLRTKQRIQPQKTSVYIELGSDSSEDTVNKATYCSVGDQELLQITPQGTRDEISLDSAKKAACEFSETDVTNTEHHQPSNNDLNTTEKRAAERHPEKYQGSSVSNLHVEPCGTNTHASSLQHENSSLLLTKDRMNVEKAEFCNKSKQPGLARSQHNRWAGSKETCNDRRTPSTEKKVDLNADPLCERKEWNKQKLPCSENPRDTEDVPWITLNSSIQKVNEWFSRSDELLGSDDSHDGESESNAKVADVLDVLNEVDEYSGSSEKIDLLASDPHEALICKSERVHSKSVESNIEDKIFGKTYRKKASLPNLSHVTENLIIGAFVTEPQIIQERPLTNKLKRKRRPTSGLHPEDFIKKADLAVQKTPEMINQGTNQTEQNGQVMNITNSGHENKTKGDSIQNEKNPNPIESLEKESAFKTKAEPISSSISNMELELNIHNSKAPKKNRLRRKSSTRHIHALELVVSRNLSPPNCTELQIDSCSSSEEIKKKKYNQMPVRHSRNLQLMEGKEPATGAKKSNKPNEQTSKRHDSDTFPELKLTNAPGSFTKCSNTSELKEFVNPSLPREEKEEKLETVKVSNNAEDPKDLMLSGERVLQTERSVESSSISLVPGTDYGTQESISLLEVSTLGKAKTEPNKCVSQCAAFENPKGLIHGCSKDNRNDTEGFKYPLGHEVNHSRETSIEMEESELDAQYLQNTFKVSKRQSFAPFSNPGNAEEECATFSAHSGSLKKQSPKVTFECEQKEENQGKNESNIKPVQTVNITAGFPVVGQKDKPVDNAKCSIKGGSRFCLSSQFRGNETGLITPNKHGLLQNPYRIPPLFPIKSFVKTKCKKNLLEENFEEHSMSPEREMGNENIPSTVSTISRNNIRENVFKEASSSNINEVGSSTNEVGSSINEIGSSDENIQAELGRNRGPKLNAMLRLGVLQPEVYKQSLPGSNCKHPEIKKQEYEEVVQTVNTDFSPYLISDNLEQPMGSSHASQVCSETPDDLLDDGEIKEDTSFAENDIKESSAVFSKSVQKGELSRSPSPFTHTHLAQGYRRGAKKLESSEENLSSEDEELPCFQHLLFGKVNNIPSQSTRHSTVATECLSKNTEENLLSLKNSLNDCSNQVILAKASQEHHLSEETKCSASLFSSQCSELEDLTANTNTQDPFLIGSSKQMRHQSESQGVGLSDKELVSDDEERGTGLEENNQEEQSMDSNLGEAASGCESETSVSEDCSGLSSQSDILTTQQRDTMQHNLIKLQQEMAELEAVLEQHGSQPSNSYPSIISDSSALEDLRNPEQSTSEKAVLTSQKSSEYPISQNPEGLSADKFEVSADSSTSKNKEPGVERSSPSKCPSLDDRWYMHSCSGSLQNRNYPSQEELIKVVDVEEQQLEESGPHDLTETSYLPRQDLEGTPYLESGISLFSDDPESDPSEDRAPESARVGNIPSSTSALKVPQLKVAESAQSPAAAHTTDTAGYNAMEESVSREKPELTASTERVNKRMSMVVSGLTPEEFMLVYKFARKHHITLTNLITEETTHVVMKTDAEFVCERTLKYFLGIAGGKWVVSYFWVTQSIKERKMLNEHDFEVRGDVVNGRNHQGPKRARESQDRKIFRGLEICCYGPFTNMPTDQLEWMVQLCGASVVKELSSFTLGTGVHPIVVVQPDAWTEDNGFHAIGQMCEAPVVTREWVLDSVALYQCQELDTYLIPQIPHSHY
#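 Fluorescence polarization: His-tagged BRCT (~35 kDa BRCA1 C-terminus, 250 nM) bound to 100 nM fluorescein-labeled phosphorylated 10-aa BACH1 peptide, pH 7.3 phosphate buffer with DTT and Tween 20. Compounds incubated 12 min at room temperature; inhibition read as lowered polarization.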
# TsaE inh: qHTS Assay for Inhibitors of YjeE | tRNA threonylcarbamoyladenosine biosynthesis protein TsaE (Escherichia coli (strain … | Potency, µM | 0.05% of 71,000 active | purified YjeE enzyme, qHTS inhibition assay | AID 605, 2007
#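 Fluorescence polarization of a BODIPY Texas Red–ADP probe (2 uM) bound to purified YjeE (10 uM) was read after 15 min room-temperature incubation with compounds. Loss of polarization marks inhibitors; ADP serves as titrated control.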
# HEK293 cAMP ctrl: qHTS Assay for Agonists of the Thyroid Stimulating Hormone Receptor: Activators of Intracellular cAMP Concentrations in Parental HEK 293; parental HEK293 CNG cAMP sensor, membrane potential fluorescence; Potency, µM (titrated, usually from 57.1 µM), inactives show at the top dose activation, usual class: activators; 2.5% of 73,000 active; note: potency is the fitted concentration of half-maximal effect; % of control where 0% means no effect; nearly all actives have a fitted effect of over 55% in size
#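 Counterscreen for endogenous-receptor signalling: CNG-channel HEK 293 cells report cAMP rise by membrane depolarization. After 60 min dye equilibration with 100 uM RO 20-1724, compounds incubated 30 min before bottom-read fluorescence at 590 nm.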
# Pol III holo inh: qHTS Assay for Inhibitors of DNA Polymerase III Holoenzyme System; reconstituted DNA polymerase III holoenzyme replication, biochemical; Potency, µM (top dose mostly 57.1 µM), inactives show at the highest dose activity change, negative = inhibition; 0.25% of 71,000 active; AID 603, 2007; note: potency is the fitted concentration of half-maximal effect; % is set by controls: 0 for no effect and ±100 for the full control effect
#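 Reconstituted *E. coli* holoenzyme (0.35 nM Pol III, 1 nM beta, 154 nM SSB, 2 nM primase) was preincubated with compound for 15 min at RT. Synthesis on 1.4 nM ssM13Gori ran 35 min, then was stopped with PicoGreen/EDTA and read as dsDNA fluorescence.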
# BRCT PPI red: qHTS Assay for Inhibitors of BRCT-Phosphoprotein Interaction (Red Fluorophore); Breast cancer type 1 susceptibility protein (Homo sapiens), P38398; BRCT-phosphopeptide binding, red fluorescence polarization; Potency, µM (titrated, usually from 76.9 µM), for the others: top-dose activity change, negative = inhibition, usual class: inhibitors; 0.03% of 75,000 active; AID 892, 2007; note: % is set by controls: 0 for no effect and ±100 for the full control effect
#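 Fluorescence polarization: 100 nM His-tagged BRCA1 BRCT with 100 nM TAMRA-labelled phospho-BACH1 decapeptide, phosphate buffer pH 7.3 with 150 mM NaCl, DTT, 0.01% Tween 20; 12 min RT. Binding inhibition seen as FP decrease.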
# HEK293 cAMP cnt: Confirmation Concentration-Response Assay for Agonists of the Thyroid Stimulating Hormone Receptor: Activators of Intracellular cAMP Concentrations in Parental HEK 293; shares compounds with TSHR ag; parental HEK293 CNG biosensor, cAMP membrane potential fluorescence; activity change, negative = inhibition, % at 32.9 µM; 150 tested, under 10 active; AID 953, 2007
# Numbers without * were called inactive; i = inactive; u = inconclusive; x = not tested or not shown; [ ] = dose if it differs, or a comment. Unless noted, calls come from the whole dose curve; as a rule, active = well fitted curve in the direction sought with a large enough effect; inconclusive = small, poorly fitted or top-dose-only effect, or another doubt; inactive = no such curve, though single readings can be large; an effect the other way counts as inactive or inconclusive.
SMILES,TSHR ag,BRCT PPI green,TsaE inh,HEK293 cAMP ctrl,Pol III holo inh,BRCT PPI red,HEK293 cAMP cnt
CCOC(=O)c1c(N)n(CCOC(=O)c2cccs2)c2nc3ccccc3nc12,18%,3%,i,0%,-8%,2%,-3[25.6 µM]
COc1ccc(Br)cc1CNC(=O)C1CCN(S(=O)(=O)N2CCCCC2)CC1,0%,1%,i,-1%,0%,0%,-84[25.6 µM]
CC1(C)C(C=C(Cl)Cl)C1C(=O)N1CCN(c2ccccc2)CC1 (configuration not stated),u,0%,i,u,0%,0%,x
O=C(NCc1ccc2c(c1)OCO2)c1c[nH]c2ccc(S(=O)(=O)N3CCOCC3)cc2c1=O,15%,8%,i,11%,9%,1%,x
O=C(c1ccccc1F)N1CCN(c2ccccc2F)CC1,-3%,-1%,i,2%,-2%,1%,x
COc1ccc(-c2nn3c(-c4ccccc4)nnc3s2)cc1,u,-3%,i,u,2%,-2%,x
CN(C)c1nc(Nc2ccccc2)nc(Oc2ccc(=O)[nH]n2)n1,-3%,0%,i,3%,-3%,0%,x
Cc1nnc(SCc2cc(=O)n3[nH]cnc3n2)s1,-1%,1%,i,11%,-5%,-3%,x
COc1ccc2c(C)cc(=O)oc2c1C,11%,0%,i,7%,0%,-4%,-52[25.6 µM]
CC(C)CCSc1nc2c(c(=O)[nH]c(=O)n2C)n1CCc1ccccc1,u,-3%,i,10µM*,-6%,0%,x
COc1cccc(-c2cc(C(F)(F)F)n3ncc(C(=O)NCC4CCCO4)c3n2)c1 (configuration not stated),u,-2%,i,u,-8%,1%,x
c1coc(Cn2c(-c3ccco3)nc3ccccc32)c1,u,2%,i,u,-2%,-1%,x
O=S(=O)(c1cccc2cccnc12)N(CCO)CCO,4%,-1%,i,-2%,-8%,-1%,x
Cc1ccccc1NC(=O)CSc1nnc(-c2ccoc2C)n1CCc1ccccc1,10µM*,4%,i,25%,-1%,-2%,20
O=C(CSc1nnc(-c2ccccc2)n1Cc1ccco1)Nc1ccc2c(c1)OCCO2,20µM*,1%,i,28%,2%,1%,-7
COc1ccc(OC)c(NC(=O)CCN2CCN(c3ccccc3F)CC2)c1,14%[11.4 µM],-2%,i,12%[11.4 µM],3%[11.4 µM],0%,x
CN1C(=O)C2C=CC1C1C(=O)N(c3ccccc3)C(=O)C21 (configuration not stated),-3%,-1%,i,8%,-1%,0%,2[25.6 µM]
Cc1ccccc1N1CCN(c2ncnc3c2cnn3Cc2ccc(Cl)cc2)CC1,x,-4%,i,18%,3%,-1%,u
COc1ccc2c(c1)CC(C1(O)C(=O)N(C)c3ccccc31)C2=O (configuration not stated),u,0%,i,-51%,2%,0%,x
CC(=O)Nc1cccc(C(=O)Nc2ccccc2C(=O)O)c1,4%,-1%,i,4%,-4%,-5%,x
COC(=O)Cn1c(CN(Cc2ccccc2)Cc2ccccc2)nc2c1c(=O)[nH]c(=O)n2C,18%,5%,i,14%,-2%,-2%,x
CCC(C)(C)n1nnnc1C(C(C)C)N1CCN(C)CC1 (configuration not stated),6%,-2%,i,13%,7%,0%,x
Cc1cc(SCC(=O)c2ccc(Br)cc2)cc(C)[o+]1,9%[11.4 µM],1%[15.4 µM],i,-1%[11.4 µM],-9%[11.4 µM],0%[15.4 µM],x
COc1cccc(CN2C(=O)CN(C3CCCCC3)C(=O)C2c2ccc(F)cc2)c1 (configuration not stated),13µM*,2%,i,15%,0%,-1%,-5
Cc1cccc2nc(CSc3nncn3-c3ccccc3)cn12,29%,-3%,i,2%,-2%,0%,x
SMILES,TSHR ag,BRCT PPI green,TsaE inh,HEK293 cAMP ctrl,Pol III holo inh,BRCT PPI red,HEK293 cAMP cnt
Cc1nc2ccc(Br)cn2c(=O)c1Cl,7%,0%,i,-2%,-4%,-1%,-3[25.6 µM]
O=C(CSc1nc2ccccc2c(=O)n1Cc1ccc(C(=O)NC2CC2)cc1)NCc1ccco1,23%,-1%,i,20%,2%,-2%,x
O=C1N(c2ccccc2)C2CS(=O)(=O)CC2N1c1ccc(Cl)c(Cl)c1 (configuration not stated),-5%,-2%,x,-17%,x,1%,-23[25.6 µM]
Cc1nn(-c2ccccc2)c(N2CCCC2)c1/C=N/n1cnc2scc(-c3ccccc3)c2c1=O,3.2µM*,-3%,i,25%,-7%,1%,17
COCCN1Cc2cccc(C(=O)Nc3ccc4c(c3)OCCO4)c2C1=O,8%,-2%,i,2%,-4%,0%,x
C=CCn1c(SCC(=O)NCc2ccc3c(c2)OCO3)nnc1C1COc2ccccc2O1 (configuration not stated),12%,-1%,i,28%,4%,1%,x
CCc1ccc(-c2nc(CN3CCC(C(=O)N4CCN(c5ccccc5)CC4)CC3)c(C)o2)cc1,5%,-2%,i,16%,4%,0%,13[25.6 µM]
O=C(O)c1ccc(F)c(S(=O)(=O)Nc2ccccc2Cl)c1,1%,-2%,i,-2%,-3%,-1%,x
C=CCn1c(SCC(=O)N2CCN(C(=O)c3ccco3)CC2)nc2sc(CC)cc2c1=O,3%,9%,i,14%,-11%,0%,x
O=C(Nc1ccccc1N1CCCC1)c1ccc(Br)o1,25%,-3%,i,20%,-4%,0%,x
O=C(CSc1nc2ccccc2c(=O)n1Cc1ccco1)c1ccc(F)cc1,u,3%,i,25µM*,-9%,-1%,x
Cc1cc(C)n(S(=O)(=O)c2cc(C(=O)O)c(Cl)cc2Cl)n1,16µM*,0%,i,15%,-5%,1%,5
Cc1ccc(C)c(Cn2c(C(C)O)nc3ccccc32)c1 (configuration not stated),4µM*,-1%,i,18%,-3%,0%,-3

# High-throughput results from PubChem.
